The results in this text go back to the supplement of paper PMC12339681.

Counter-ions that a name gives are not always drawn.

This experiment relates to PBMC-derived induced microglia-like cells (piMGLC). In words: synaptosome phagocytic index relative to DMSO control (fraction of DMSO); higher = more phagocytosis. As to conditions: concentration: 10 uM (2 uM for compounds listed in Table S2); pretreatment time: 24 h; assay time: 3 h.
Turning to `Cc1cc(C)cc(OCC2CNC(=O)O2)c1` (configuration not stated) [Metaxalone], the synaptosome phagocytic index was determined as 0.757. As to `CCCN[C@H]1CCc2nc(N)sc2C1` [Pramipexole_(dihydrochloride_hydrate)], the synaptosome phagocytic index worked out at 0.763. For the compound `C[C@@H]1CN(C(=O)[C@@H]2CN(C(C)(C)C)C[C@H]2c2ccc(F)cc2F)C[C@H](C)[C@@]1(O)c1ccccc1`, the synaptosome phagocytic index was 0.704. Take `CN1CC[C@H](c2c(O)cc(O)c3c(=O)cc(-c4ccccc4Cl)oc23)[C@H](O)C1` [Flavopiridol]: the synaptosome phagocytic index amounted to 0.936. For the compound `O=C1NC(=O)C(c2ccccc2)(c2ccccc2)N1` [Phenytoin], the synaptosome phagocytic index was 1.12.

As for `C[C@@H]1CN(c2cccnc2F)C(=O)c2cc(COc3ccc(Cl)cn3)nn21`, the synaptosome phagocytic index was 1.13. For the compound `COc1ccc(-c2c(C)nn3c(C(F)(F)F)cc(C)nc23)c(F)c1F`, the synaptosome phagocytic index amounted to 0.98.

Turning to `O=C(O)Cc1ccccc1Nc1c(Cl)cccc1Cl` [Diclofenac], the synaptosome phagocytic index was 1.01. Then `N#Cc1ccc(COC[C@H]2O[C@@H](n3c(NCc4ccc(Cl)c(Cl)c4)nc4c(N)ncnc43)[C@H](O)[C@@H]2O)cc1`, with 0.479. With `CCC(C)n1ncn(-c2ccc(N3CCN(c4ccc(OCC5COC(Cn6cncn6)(c6ccc(Cl)cc6Cl)O5)cc4)CC3)cc2)c1=O` (configuration not stated) [Itraconazole], the synaptosome phagocytic index was found to be 0.377. The figure for `COc1cc(C(=O)Nc2cc(OC(F)(F)F)ccc2-n2cncn2)ccc1OCC1CC1` is 0.921; for `Cc1cc([C@@]23c4ccccc4C(=O)N2CCN3C(=O)c2ccc(F)c(F)c2)ccc1Cl` it is 0.335; for `C[C@@H]1O[C@@H]1P(=O)(O)O` [Fosfomycin_(sodium)] it is 1.11.

For `O=c1[nH]c2cc(Cl)ccc2c(O)c1-c1cccc(Oc2ccccc2)c1`, the synaptosome phagocytic index was 1.18.

For the compound `CCc1cccc2c3c([nH]c12)C(CC)(CC(=O)O)OCC3` (configuration not stated) [Etodolac], the synaptosome phagocytic index is 1.01.

For `Clc1cccc(Cl)c1NC1=NCCN1` [Clonidine_(hydrochloride)], the synaptosome phagocytic index was determined as 0.898. `Nc1ccccc1NC(=O)c1ccc(CNC(=O)OCc2cccnc2)cc1` [Entinostat]: the synaptosome phagocytic index amounted to 0.753. The figure for `Nc1nc(Cl)nc2c1ncn2[C@H]1C[C@H](O)[C@@H](CO)O1` [Cladribine] is 1.1; for `Cn1nnc2c(C(N)=O)ncn2c1=O` [Temozolomide] it is 0.824.

In the case of `C[C@@H](C(=O)O)c1ccc(-c2ccccc2)c(F)c1` [Tarenflurbil], the synaptosome phagocytic index was 1.11. Regarding `O=C1Cc2cc(CCN3CCN(c4nsc5ccccc45)CC3)c(Cl)cc2N1` [Ziprasidone_(hydrochloride_monohydrate)], the synaptosome phagocytic index turned out to be 0.51.

For `CNCCC(Oc1ccc(C(F)(F)F)cc1)c1ccccc1` (configuration not stated) [Fluoxetine_(hydrochloride)], the synaptosome phagocytic index was determined as 0.69.

On to `CCCN(CCc1cccs1)[C@H]1CCc2c(O)cccc2C1` [Rotigotine], for which the synaptosome phagocytic index came to 0.995. In the case of `CO/N=C(\C(=O)N[C@@H]1C(=O)N2C(C(=O)O)=C(C[N+]3(C)CCCC3)CS[C@H]12)c1csc(N)n1` [Cefepime_(Dihydrochloride_Monohydrate)], the synaptosome phagocytic index is 0.597.

Regarding `Cn1cc(-c2c[nH]c3ncnc(N4CCOCC4)c23)cc1C#N`, the synaptosome phagocytic index stood at 1.32. For the compound `CCN1CCN(Cc2ccc(Nc3ncc(F)c(-c4cc(F)c5nc(C)n(C(C)C)c5c4)n3)nc2)CC1` [Abemaciclib], the synaptosome phagocytic index turned out to be 0.228. As for `FC(F)(F)c1ccc(CNc2ccc(Cc3c[nH]c4ncc(Cl)cc34)cn2)cn1` [Pexidartinib_(hydrochloride)], the synaptosome phagocytic index stood at 0.976. `COc1cc2ncnc(Nc3ccc(F)c(Cl)c3)c2cc1NC(=O)/C=C/CN1CCCCC1` [Dacomitinib]: the synaptosome phagocytic index was 1.26. With `CN1CCN(C2=Nc3cc(Cl)ccc3Nc3ccccc32)CC1` [Clozapine], the synaptosome phagocytic index came out at 0.697. Consider `CC(C)Cc1ccc([C@@H](C)C(=O)O)cc1` [(R)-(-)-Ibuprofen], for which the synaptosome phagocytic index stood at 1.31. The figure for `Cc1ccsc1C(=CCCN1CCC[C@@H](C(=O)O)C1)c1sccc1C` [Tiagabine_(hydrochloride)] is 1.28; for `COC1(c2sc3c(N4CCOCC4)nc(-c4cnc(N)nc4)nc3c2C)COC1` it is 0.384; for `COC(=O)N[C@H](C(=O)N[C@@H](Cc1ccccc1)[C@@H](O)CN(Cc1ccc(-c2ccccn2)cc1)NC(=O)[C@@H](NC(=O)OC)C(C)(C)C)C(C)(C)C` [Atazanavir_(sulfate)] it is 0.81. In the case of `CN(C/C=C/C#CC(C)(C)C)Cc1cccc2ccccc12` [Terbinafine], the synaptosome phagocytic index came to 0.502. As to `COc1cc2c(N3CCN(C(=O)Nc4ccc(OC(C)C)cc4)CC3)ncnc2cc1OCCCN1CCCCC1` [Tandutinib_(hydrochloride)], the synaptosome phagocytic index is 0.778. Turning to `CC[C@H](NC(=O)c1c(C)c(-c2ccccc2)nc2ccccc12)c1ccccc1`, the synaptosome phagocytic index was determined as 0.907.

For `Cc1ccc(NC(=O)c2ccc(CN3CCN(C)CC3)cc2)cc1Nc1nccc(-c2cccnc2)n1` [Imatinib_(Mesylate)], the synaptosome phagocytic index turned out to be 0.52.
